Bioassay records (PubChem)
This is a sample that favours compounds with a hit; in the whole collection about 6.9% have one here.
Beta apoptosis – blocks beta cell apoptosis | 300,000 tested, 0.8% active | INS-1E cytokine-induced death, ATP luminescence, 48 h; percent of positive-control rescue, neutral wells zero | protection from apoptosis, % (test concentration not listed) | AID 435005;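 active = Every replicate reaches about 75%, or at least half do and their mean reaches it too, limit read from the data; inconclusive = At least half of replicates reach the limit but their mean does not; inactive = Under half of replicates reach the limit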;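 also: 0% = cytokine-treated negative control wells and 100% = positive control rescue; higher means more ATP so stronger rescue from cytokine killing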
NR3A LBD binder – NR3A (human) ligand-binding domain modulation | NR3A LBD differential scanning fluorimetry, Tm shift; 0% = protein alone, 100% = glycine-bound protein | Tm shift relative to glycine control, % at 25 µM | 340,000 tested, 2.5% active | AID 1259313;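 active = melting temperature shift of at least 10% of the positive control shift, at one fixed dose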
Mdm2 MdmX PPI – inhibitors of human Mdm2/MdmX interaction. 330,000 tested, 3% active. SaOS-2 split-luciferase Mdm2/MdmX complementation, luminescence. AID 485346. inhibition, % at 8 µM. O15151+Q00987;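 active = inhibition of at least 50% at 8 µM in the primary screen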
SKKanGAS inh – SKKanGAS growth inhibition; 300,000 tested, 1.3% active; S. pyogenes SKKanGAS, kanamycin growth, BacTiter-Glo, 6 h; inhibition, % at 7.5 µM;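 active = mean replicate score, as percent of positive control median, at least 50; inconclusive = mean below 50 but one replicate at or above 50; inactive = mean and every replicate below 50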;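 also: strain carries kanamycin resistance gene driven by streptokinase promoter and grows in 40 µg/ml kanamycin; loss of luminescence reflects streptokinase promoter inhibition or plain growth inhibition; 0% = median of DMSO wells and 100% = positive control at its reference dose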
CSC inhib – cancer stem cell inhibition; cancer stem cell-like cells viability, luminescence; inhibition, % at 7.5 µM; 300,000 tested, 1.1% active; in the data active = inhibition above about 75%; inconclusive = no clear call, values can overlap the other calls; tested in HMLE shEcad cells
MPTP inh – inhibitors of mitochondrial permeability transition pore. 360,000 tested, 1.4% active. isolated mouse mitochondria, Ca2+ swelling absorbance, 30 min. inhibition, % at 10 µM;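 active = inhibition of 50% or more, scaled per plate between neutral and stimulator controls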;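 also: 0% = DMSO wells given calcium and 100% = 1 mM EGTA wells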
Mdm2 MdmX conf – confirmation of human Mdm2/MdmX interaction inhibitors | shares compounds with Mdm2 MdmX PPI | Mdm2-MdmX binding, luminescent assay | inhibition, % at 8 µM | 10,000 tested, 55% active; in the data active = inhibition above about 40%
FLuc counter – inhibits full-length luciferase, flagging false Mdm2/MdmX hits; shares compounds with Mdm2 MdmX PPI; SaOS-2 full-length luciferase counterscreen, luminescence; inhibition, % at 8 µM; 6,200 tested, 77% active;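 active = mean inhibition at 8 µM reaching about 37%, which flags the compound as non-specific, limit read from the data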;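 also: p53-null SaOS-2 cells with luciferase driven by a doxycycline-inducible promoter; compound on cells about two nights before reading with doxycycline added after day one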
MPTP counter – mitochondrial membrane potential, counter-screen; shares compounds with MPTP inh; isolated mitochondria, Rhodamine 123 fluorescence; inhibition, % at 10 µM; 5,000 tested, 78% active; in the data active = inhibition above about 22%;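 also: 0% = DMSO vehicle and 100% = positive control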
MPTP abs DR – MPTP inhibition, dose response swelling confirmation; shares compounds with MPTP inh; IC50, µM; 780 tested, 58% active; isolated mitochondria swelling, absorbance; in the data active = IC50 below about 20 µM
MPTP counter DR – active in counter-screen for permeability transition pore inhibitors. shares compounds with MPTP inh. isolated mitochondria counterscreen, fluorescence read-out. IC50, µM. 780 tested, 49% active. AID 651564; in the data active = IC50 below about 80 µM
Active calls of the source: *; i = inactive; ? = inconclusive; . = not tested or not shown.

SMILES	Beta apoptosis	NR3A LBD binder	Mdm2 MdmX PPI	SKKanGAS inh	CSC inhib	MPTP inh	Mdm2 MdmX conf	FLuc counter	MPTP counter	others
O=C1NC[C@H](CCCCN2C[C@@H](Cc3ccccc3)N(CC3CCCCC3)C(=O)C2=O)N(CCC2CCCCC2)C1=O	.	.	.	.	.	-6	.	.	.
Cc1ccc(C(=O)Nc2ccccc2C(=O)O)cc1NC(=O)COc1c(C)cccc1C	-1	-8	23	22	-17	-3	.	.	.
N=c1c2c(-c3ccccc3)c(-c3ccccc3)n(Cc3ccccc3)c2ncn1CCCn1ccnc1	4	-4	100*	-8	37	56*	90*	10	1
CNC[C@H]1Oc2ccc(NC(=O)Cc3cn(C)c4ccccc34)cc2CC(=O)N([C@@H](C)CO)C[C@H]1C	-9	-9	20	.	-14	-2	.	.	.
Cc1ccccc1-c1nc(CN2CCC(C(=O)NC3CCN(Cc4ccccc4)CC3)CC2)c(C)o1	-4	5	99*	0	19	68*	58*	75*	-8	MPTP abs DR=i;MPTP counter DR=75*
O=C(CN1c2ccccc2Sc2ccccc21)NNC(=S)Nc1ccc(Cl)cc1Cl	18	21*	66*	111*	?	83*	6	.	77*
CN1CCN(c2ccc(NC(=O)CSc3nnnn3-c3ccccc3Cl)cc2)CC1	-4	-1	6	9	50	0	.	.	.
COc1ccccc1-c1nnc(NC(=O)c2ccc(S(=O)(=O)N(C)C)cc2)o1	-1	-6	3	31	13	-2	.	.	.
Cc1cc(C)c2nc(N(CCCN(C)C)C(=O)c3ccc(S(=O)(=O)N4CCCCCC4)cc3)sc2c1	.	2	80*	-2	0	83*	50*	71*	-10	MPTP abs DR=6.4*;MPTP counter DR=>80
O=C(Nc1ccc(-n2ccc(C(F)(F)F)n2)cc1)Nc1cccc(Cl)c1	116*	.	80*	2	44	75*	30	82*	65*
CCC1(c2ccccc2)NC(=O)N(CC(=O)NC2(C#N)CCCCC2)C1=O (centres undefined)	2	0	24	-8	0	0	.	.	.
Fc1ccc(Nc2nc(-c3ccncc3)nc3ccccc23)cc1F	8	-4	82*	13	0	71*	81*	64*	45*
O=C(Nc1ncc(Cc2cccc(Cl)c2)s1)C1=NCCN1	20	1	39	20	35	0	.	.	.
O=C(Nc1cccc(S(=O)(=O)NC2=NCCC2)c1)c1ccc(=O)[nH]c1	-6	1	-18	.	-17	0	.	.	.
CCN(CC(=O)Nc1c(F)cccc1F)C(=O)CSc1nnc(-c2ccco2)n1CC	0	2	23	-2	-9	-2	.	.	.
CCC[C@@H](CN[C@@H](CNC)[C@H](C)CC)NCC1CCC(C(C)(C)C)CC1 (some centres undefined)	62	1	99*	1	44	94*	100*	2	-22	MPTP abs DR=5.3*
CCOCCCNC(=O)/C(C#N)=C/c1cc(OC)c(O)c([N+](=O)[O-])c1	9	1	24	3	55	1	.	.	.
CC(=O)c1c(C)[nH]c(C(=O)OCC(=O)Nc2ccc(C)cc2[N+](=O)[O-])c1C	123*	0	51*	-13	-8	100*	37	58*	90*
O=C(CSCc1ccccc1Br)NNC(=S)NCc1ccco1	-4	0	-4	3	-1	-1	.	.	.
CCOC(=O)c1sc(NC(=O)c2cc(-c3ccc(C)cc3)nc3ccccc23)c(C#N)c1C	11	5	76*	?	49	88*	92*	50*	78*
c1ccc(-[n+]2nc(Nc3cccc4ccccc34)sc2-c2c3ccccc3cc3ccccc23)cc1	117*	-27	65*	.	6	98*	80*	24	93*
O=C(CN1CCCC1c1cccs1)N1CCN(S(=O)(=O)c2cccc(F)c2)CC1 (centres undefined)	.	-1	24	.	.	0	.	.	.
